High-throughput results (PubChem BioAssay)
Six1-Eya2 inh: inhibitors of human Six1/Eya2 interaction | actives 0.56% (n = 360,000) | AlphaScreen GST-Six1/His-Eya2 binding, biochemical; stronger effect = lower value | activity change, % (test concentration not listed) | Q15475+O00167 | AID 651725; in the data active means activity change below about -65%; inconclusive means mostly about -30% to -63%; further: on the % scale 0 is the no-effect control and ±100 the full control effect
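GST-Six1 + His-Eya2 (5X stock: 250/500 nM); Tris pH 8.0, 300 mM NaCl, 0.05% BSA, 0.02% Tween 20; GSH donor/Ni acceptor beads; 1 h 37 °C dark; AlphaScreen readout.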
JMJD2A Tudor inh: inhibitors of human JMJD2A Tudor domain | O75164 | AlphaScreen JMJD2A-Tudor / H3K4me3 peptide binding | Potency, µM (doses to about 114 µM), without a hit: at the highest dose activity change, negative = inhibition, actives largely listed as inhibitors | actives 4.4% (n = 390,000) | AID 504339; further: potency means the concentration at half of the fitted maximal effect; on the % scale 0 is the no-effect control and ±100 the full control effect; nearly all actives have a fitted effect of over 50% in size
HP1b chromo inh: HP1-beta chromodomain-methylated histone interaction inhibition; Potency, µM (series often up to 114 µM), for the others: top-dose activity change, negative = inhibition, actives largely listed as inhibitors; P83916; AlphaScreen HP1-beta / biotin-H3K9me3 peptide binding; actives 0.56% (n = 390,000); further: potency means the concentration at half of the fitted maximal effect; nearly all actives have a fitted effect of over 70% in size
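Compound inhibition of the preformed complex between 50 nM HP1-beta and 50 nM biotinylated H3K9me3 peptide was read by AlphaScreen. Buffer was PBS pH 7.4 with 0.01% Tween-20. Incubations ran 30 min at room temperature, with 10 ug/mL donor/acceptor beads.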
BAZ2B block: BAZ2B (human) inhibition; Q9UIF8; AlphaScreen BAZ2B-H3K14Ac peptide displacement; Potency, µM (series often up to 114 µM), inactives show top-dose activity change, negative = inhibition, usual class: inhibitors; actives 4.4% (n = 360,000); further: potency means the concentration at half of the fitted maximal effect; on the % scale 0 is the no-effect control and ±100 the full control effect; nearly all actives have a fitted effect of over 60% in size
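AlphaScreen luminescence quantifies BAZ2B engagement of H3K14Ac peptide; the protein and biotinylated peptide are both at 50 nM final, buffer PBS pH 7.4 with 0.01% Tween-20, all steps at room temperature.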
CtBP-E1A blk: blocks the CtBP interaction with E1A; AlphaScreen GST-E1A/His-CtBP binding, 1536-well; stronger effect = lower value; activity change, % (concentration not given with the values); actives 0.49% (n = 340,000); in the data active means activity change below about -65%; inconclusive means mostly about -30% to -63%; further: on the % scale 0 is the no-effect control and ±100 the full control effect
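AlphaScreen with 125 nM GST-E1A and 125 nM His-CtBP (5X stocks) in Tris pH 8.0, 300 mM NaCl, BSA, Tween 20, TCEP. Compounds preincubated 2 h at 37 deg C, then glutathione donor/nickel acceptor beads added for 1 h at 37 deg C in dark.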
G9a inh: blocks human histone lysine methyltransferase G9a | G9a H3K9 monomethylation, AlphaScreen, 2 h | Potency, µM (doses to about 102 µM), inactives show at the highest dose activity, negative = inhibition, hits mostly inhibitors | actives 8.8% (n = 350,000) | AID 504332; further: potency means the concentration at half of the fitted maximal effect; on the % scale 0 is the no-effect control and ±100 the full control effect; nearly all actives have a fitted effect of over 75% in size
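Step 1: enzyme (final 20 nM) with compound, 15 min RT. Step 2: substrate peptide 500 nM and SAM 20 uM, 2 h RT. Step 3: anti-H3K9me1 antibody and AlphaScreen beads, 10 min, then plate read.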
* marks the source's active call; other numbers are inactive results; ? = inconclusive; . = no result given; ! = not active in a repeat; [ ] = another dose, or the depositor's remark. Only some compounds are listed: those with a hit (about 10% of all), similar ones and a draw of the others. Unless noted, the call rests on the fitted dose curve; in most records, active means well fitted inhibition curve with a large enough effect; inconclusive means small, poorly fitted or top-dose-only effect; inactive means no such curve, though single readings can be large or run the other way.

SMILES | Six1-Eya2 inh | JMJD2A Tudor inh | HP1b chromo inh | BAZ2B block | CtBP-E1A blk | G9a inh
O=C(O)c1ccn[nH]1 | 5 | 45µM* | -2% | . | 9 | .
C=CCn1c(O)c(N=NC(=O)c2ccccc2NS(=O)(=O)c2cccs2)c2ccccc21 | ? | -19% | 15% | 25% | -13 | 45µM*
Cc1ccc(CCc2nnc(SCC(=O)Nc3ccccc3Cl)n2-c2ccccc2)o1 | -20 | -33% | -4% | ? | 0 | 28µM*
COc1ccc(C(=O)/C=C/Nc2cccc(O)c2)cc1 | -3 | 11% | 29% | -30% | -1 | 40µM*
COc1ccc(-n2c(=O)c3ccc(C(=O)NCc4ccc(C)cc4)cc3n(CC(=O)Nc3ccc(C)cc3)c2=O)cc1 | . | -12% | 40% | . | . | -30%[59 µM]
CCN1CCN(Cc2c(O)ccc3c(=O)c(Oc4ccccc4Cl)c(C(F)(F)F)oc23)CC1 | . | -3% | 27% | -1% | . | 5%[59 µM]
Cc1cccc(OCC(=O)Nc2ccccc2C(=O)OCc2cc(=O)n3nc(C4CC4)sc3n2)c1 | . | -1% | 27% | -4% | . | 3%[59 µM]
Cc1cccc(NC(=O)c2nc(S(C)(=O)=O)ncc2Cl)c1 | . | -26% | 36% | -1% | . | 8.9µM*
Cc1ccc(S(=O)(=O)N(Cc2ccccc2)Cc2ccco2)cc1 | 16 | 5% | 73% | 43% | 14 | 22%[0.0925 µM]
COc1ccc2c(c1)CC/C(=C\c1ccc(OC)c(Cn3cccn3)c1)C2=O | -7 | -31% | -8% | -34% | -14 | ?
O=S(=O)(c1cccc(Br)c1)N1CCN(c2nc(-c3cccs3)nc3ccccc23)CC1 | . | -10% | 13% | . | . | .
O=S(=O)(/C(=C/c1ccc(C(F)(F)F)cc1)c1nc2ccccc2[nH]1)c1ccccc1 | -12 | 79µM* | -12% | -30% | 1 | 6%[59 µM]
COCCn1nnnc1C(c1ccccc1)N1CCN(C(=O)c2ccco2)CC1 (configuration not stated) | -4 | ? | -5%[57 µM] | ? | 5 | ?
O=C(Oc1ccc(C(=S)N2CCOCC2)cc1)c1cc([N+](=O)[O-])cc([N+](=O)[O-])c1 | -2 | -32% | 40% | -27% | 11 | 35µM*
COc1ccc(-n2nc3cc(N)c(Br)cc3n2)cc1 | -7 | -17% | -2% | -3% | -4 | 17%[0.501 µM]
COc1cc(/C=C2/C(=N)N3C(SC)=NSC3=NC2=O)ccc1OC(=O)c1ccco1 | -3 | -31% | 11% | -23% | 0 | ?
c1ccc(Oc2nc(NC3CCCCC3)c3[nH]cnc3n2)cc1 | . | . | . | . | . | -23%[59 µM]
N#Cc1ccc(C(=O)Nc2cc(S(=O)(=O)Nc3ccc(Cl)cc3)ccc2N2CCCCC2)cc1 | 3 | ? | ? | -23% | 6 | 7.1µM*
C/C(=N\NC(=O)C12CCC(C)(C(=O)O1)C2(C)C)c1ccccc1O (configuration not stated) | -3 | -14%[11.4 µM] | 42% | -14% | ? | .
COc1ccccc1Cc1nnc(NC(=O)C2CCN(C(=O)c3ccco3)CC2)s1 | 0 | -11% | ? | -20% | -2 | 10µM*
CN1c2cccc3cccc(c23)N(C)C1c1cccs1 | -16 | -25% | ? | ? | -8 | 16µM*
CCc1ccc(CNC(=O)c2cnc3sc(N4CCCCC4)nn3c2=O)cc1 | . | -8% | 13% | -4% | . | -6%[59 µM]
CCN(C(=O)COC(=O)c1ccc2[nH]c3c(c2c1)CCCC3)C1CCS(=O)(=O)C1 (configuration not stated) | 5 | -35% | -28% | ? | 0 | 50µM*
CC(C)(C)OC(=O)N1CCC(c2c(C(=O)NCc3ccco3)cnn2-c2ccccc2)CC1 | . | -24% | -16% | -1%[57.1 µM] | . | -9%[59 µM]
COc1ccc(-c2cc3c(=O)n(CC(=O)Nc4cc(F)ccc4F)ccn3n2)cc1OC | . | -9% | 15% | -7% | . | 15%[59 µM]
SMILES | Six1-Eya2 inh | JMJD2A Tudor inh | HP1b chromo inh | BAZ2B block | CtBP-E1A blk | G9a inh
COc1ccc(CCNC(=O)C(=O)NCc2ccccn2)cc1 | 3 | -12% | 15% | -25% | 9 | 50µM*
Cc1cc(C)n(-c2nc(C)c(C)c(=O)n2CC(=O)Nc2ccc(OC(F)(F)F)cc2)n1 | . | -9% | 60% | 2% | . | 0%[59 µM]
Cn1c(-c2ccc(S(=O)(=O)N3CCCC3)cc2)csc1=Nc1ccc(Cl)c(Cl)c1 | . | 50µM* | ? | -29% | . | ?
CN(C)CCOC(=O)c1ccc2[nH]c3c(c2c1)CSCC3 | -9 | -31% | ? | -24% | -4 | 28µM*
COc1ccccc1-c1nc2c(c(SCc3cccc(Cl)c3)n1)Cc1c(CO)cnc(C)c1O2 | . | 5% | 28% | -16% | . | -14%[59 µM]
COc1ccc2[nH]c(=O)c(CNc3ccccc3)cc2c1 | -2 | -28% | 14% | 0% | -11 | 35µM*
COc1cc(/C=C/CN2CCN(Cc3ccc(C)o3)C(CCO)C2)ccc1O (configuration not stated) | -6 | -20% | -14% | -24% | -14 | 79µM*
Cc1ccc(-c2cc(-c3ccccc3)nc(N)c2C#N)o1 | 2 | -22% | 12% | ? | 4 | ?
CC(=O)Nc1ccc(NS(=O)(=O)c2c(C(=O)N3CCCCCC3)c(C)n(C)c2C)cc1 | . | -23% | -15% | -10% | . | 13%[59 µM]
COc1ccc(CN2C=C3C(=O)C(C)(OC(=O)C4CCCC4)C(=O)C=C3C=C2c2ccsc2)cc1 (configuration not stated) | -23 | ? | -23% | ? | -20 | ?
CCOc1ccccc1-c1nnc2n1N=C(c1c(OC)cccc1OC)CS2 | . | -9% | . | . | . | .
O=C(Nc1c(Cl)cc([N+](=O)[O-])cc1Cl)c1cc(Cl)cc(Cl)c1O | . | ? | -6% | . | . | .
CC(C)Cc1nnc(NC(=O)c2cccc(S(=O)(=O)N3CCOCC3)c2)s1 | 0 | -16% | 25% | 7% | 0 | -40%[59 µM]
Cc1nnc(N/N=C/c2c[nH]c3ccccc23)[nH]c1=O | -1 | -25% | 39% | ? | ? | .
CCN(CC)CCN(C(=O)c1ccc2c(c1)OCCO2)c1nc2ccc(C)cc2s1 | -13 | ? | 18% | 35µM* | -20 | 79µM*
O=C(COC(=O)CC1CCCC1)Nc1cc2c(cc1Cl)C(=O)c1ccccc1C2=O | -20 | 56µM* | -26% | 56µM* | -1 | ?
CC(=O)Nc1ccc(C(=O)Nc2nc(-c3cccnc3)cs2)cc1 | -6 | -18% | 29% | -28% | -13 | 4µM*
